Source: PubChem BioAssay AID1347416 (National Center for Advancing Translational Sciences (NCATS), 2020)
About 1,600 (39%) of roughly 4,100 compounds were called active. Roughly 25% stayed inconclusive and do not appear here. Calls follow the shape of the dose curve; as a rule, active = well fitted inhibition curve with a large enough effect; inconclusive = small, poorly fitted or top-dose-only effect; inactive = no such curve, though single readings can be large or run the other way. This is one part of the list. Where a call stands in place of a potency, no number is given.

Assay: qHTS Validation assay for Inhibitors of Plasmodium falciparum Dd2 growth in vitro; also: nearly all actives have a fitted effect of over 70% in size
Conditions: P. falciparum Dd2 in RBCs, SYBR Green growth, 72 h; series mostly up to 28.7 µM
Summary of the method: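 P. falciparum Dd2-infected red blood cells (2.5% hematocrit, 0.3% parasitemia) grown 72 h at 37 °C under 5% O2 with compounds in a titration, 29 uM to 0.5 nM final. Growth read as SYBR Green-1 fluorescence after ~16 h lysis; artesunate 300 nM as positive control.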
Potency is read from the fitted curve at half-maximal effect.

Compound | Potency
O=C1NCCCCCN(C(=O)c2ccsc2)[C@@H]2C[C@@H](C(=O)N3CCc4ccccc4C3)C[C@H]12 | inactive
Cc1ccc(Oc2c(C)nc(-c3ccccc3)[nH]c2=O)cc1 | 5.31 µM (active)
OC[C@H]1CCN(Cc2ccc(-c3cccc(Cl)c3Cl)o2)C[C@@H]1O | inactive
N#Cc1ccc(NC(=O)Nc2ccc(Cl)cc2)cc1 | 5.31 µM (active)
CCCc1noc(-c2cccn3c(CNC(=O)c4ccc(OC)cc4C)nnc23)n1 | inactive
CC1=C(C(=O)Nc2ccc(C)cc2C)C(c2ccc([N+](=O)[O-])cc2)n2ncc(C(=O)Nc3ccc(F)cc3)c2N1 (stereo not drawn) | 2.99 µM (active)
O=C(NCc1cccs1)c1ccc(CN2C(=O)NC3(CCS(=O)(=O)CC3)C2=O)cc1 | inactive
CC(C)c1ccc(CN2CC(CNc3cccnc3)C3(C2)CN(c2ccccc2)C3)cc1 (stereo not drawn) | 4.85 µM (active)
O=C(Cn1cccc1-c1nc(-c2ccc(F)cc2)no1)NCCc1ccccc1 | inactive
COc1ccc(CCNC(=O)CCn2c(=O)c3ccccc3n(Cc3cc(C)ccc3C)c2=O)cc1OC | inactive
COc1ccc(-c2noc(CCCC(=O)O)n2)cc1 | inactive
Cc1ccc(NC(=O)c2c(C)oc3ccc(O)c(CN4CCCCCC4)c23)cc1 | 2.11 µM (active)
O=C(NC[C@H]1O[C@@H](CO)[C@@H](O)[C@H]1N1CCN(c2cccc(C(F)(F)F)c2)CC1)c1cccs1 | inactive
CCN(CC)C(=O)N1CCCCC1c1noc(COc2ccc(F)cc2)n1 (stereo not drawn) | inactive
CC1=C(C(=O)NCc2ccccn2)C2(CCC(C)CC2)OC1=O (stereo not drawn) | inactive
Cc1oc2ccc(O)c(CN3CCCC(C)C3)c2c1C(=O)Nc1ccccc1 (stereo not drawn) | 2.11 µM (active)
Cc1c(C(=O)N2CCN(c3ccccn3)CC2)oc2ccccc12 | inactive
Cc1ccccc1C1C(C#N)=C2N=C(N)c3c(sc4c3CCCCC4)N2C2=C1C(=O)CCC2 (stereo not drawn) | 2.66 µM (active)
CC1(c2ccccc2)N(Cc2ccc(O)cc2)C(=O)OC12CCN(Cc1c[nH]c3ccccc13)CC2 (stereo not drawn) | 5.31 µM (active)
CC(=O)Nc1ccc(NC(=O)Cn2ccn3nc4c(c3c2=O)CCCCC4)cc1 | inactive

Compound | Potency
O=C(NCc1ccc(C(F)(F)F)cc1F)[C@H]1CCC[C@@H](O)C1 | inactive
O=C1Nc2ccc(-c3ccccc3F)cc2C(=O)N2CCN(C(=O)c3ccccc3)C[C@H]12 | inactive
Cc1ccc(NC(=O)CCS(=O)(=O)c2cc(Br)cc3c2N(C(=O)C2CC2)CC3)cc1 | 2.37 µM (active)
CCOC(=O)c1ccc(NC2=CC(c3ccc(O)c(OCC)c3)N(c3ccc(C(=O)OCC)cc3)C2=O)cc1 (stereo not drawn) | 3.35 µM (active)
CC(=O)N1C[C@@H]2CCCN3CCC[C@@H]([C@H]23)[C@H]1CCCC(=O)Nc1ccccc1 | inactive
C/C(=N\NC(=O)c1ccccc1OCc1ccc(F)cc1)c1ccccn1 | 4.73 µM (active)
COc1ccc(C)cc1N(C(=O)COc1cccc(F)c1)c1nc2ccccc2s1 | 5.96 µM (active)
CN(C)C(=O)c1ccc(N2CCC(NCCC3=CC[C@H]4C[C@@H]3C4(C)C)CC2)cc1 | inactive
CCCC(=O)NCCc1noc(-c2ccccc2)n1 | inactive
O=c1[nH]c(N2CCOCC2)nc2c1CCN(Cc1cccc(C(F)(F)F)c1)CC2 | inactive
O=C(/C=C/c1ccco1)NC(=S)Nc1ccccc1N1CCCC1 | 2.66 µM (active)
COc1ccc(CCNC(=O)CCc2c(C)nc3c(c(C)nn3-c3ccc(C)c(C)c3)c2C)cc1OC | 0.668 µM (active)
CCC(=O)N1CCc2cc(Br)cc(S(=O)(=O)N3CCCC(C(=O)NC(C)(C)C)C3)c21 (stereo not drawn) | 3.35 µM (active)
Cc1nn2c(c1-c1ccccc1OCc1ccccc1)N(Cc1ccccc1)CCC2 | 15.3 µM (active)
CCc1cccc(NC(=O)C2CCN(C(=O)c3nnn4c3COC(c3ccc(C)cc3)C4)CC2)c1 (stereo not drawn) | inactive
CCN(C(=O)Cn1c(=O)n(Cc2ccc3c(c2)OCO3)c(=O)c2ccc(C(=O)NC3CCCCC3)cc21)c1cccc(C)c1 | 6.68 µM (active)
COc1ccc(-c2c(C)nn3c(N)c(C#N)cnc23)cc1OC | 1.68 µM (active)
Cc1noc(C)c1S(=O)(=O)NCC(=O)N1CCCCCCNC(=O)CC1c1ccccc1 (stereo not drawn) | inactive
Cc1ccccc1NC(=O)c1cc(C(=O)c2cc(Cl)ccc2O)cn(-c2ccccc2C)c1=O | 0.376 µM (active)
CCN(CC)c1cc(C)c2cc(NC(=O)c3ccc(Br)o3)ccc2n1 | 6.68 µM (active)

Compound | Potency
COc1ccccc1CC(=O)NCCn1ccn2nc(-c3ccc(C)c(C)c3)cc2c1=O | inactive
Cc1noc(C)c1CSc1nc2sc3c(c2c(=O)n1C)CCCC3 | 8.41 µM (active)
Cc1ccncc1C(=O)NCC(=O)N1CCCCCNC(=O)CC1c1ccccc1 (stereo not drawn) | inactive
COc1ccc(Nc2cc(C)c3cc(NC(=O)c4cc(OC)cc(OC)c4)ccc3n2)cc1 | 0.75 µM (active)
O=C(NC1CCCN(c2cc(-c3ccccc3)[nH]n2)C1)c1cccc(Cl)c1 (stereo not drawn) | inactive
O=C1CC(c2ccccc2)N(Cc2ccncc2)CCCN(S(=O)(=O)c2cccs2)CCN1 (stereo not drawn) | 6.68 µM (active)
CCOC(=O)c1ccc(NC(=O)Cn2c(-c3cnccn3)nc(C)c(CCO)c2=O)cc1 | inactive
CCn1ccc2ccc(CN3CCCC(O)(CN4CCCC4)C3)cc21 (stereo not drawn) | 7.5 µM (active)
CC(OC(=O)c1ccc(OCC2CCCO2)cc1)C(=O)N(C)Cc1ccccc1 (stereo not drawn) | inactive
CN1N=C2c3ccccc3CCC2C1c1ccc(F)cc1 (stereo not drawn) | 5.96 µM (active)
Cc1noc(-c2cccc(OC3CN(S(=O)(=O)c4cn(C)cn4)C3)c2)n1 | inactive
Cc1nnc(NC(=O)C2c3ccccc3C(=O)N(CC(C)C)C23CCCCC3)s1 (stereo not drawn) | 15 µM (active)
CCOC(=O)c1ccc(Nc2nc3nonc3nc2Nc2cccc(C)c2C)cc1 | 8.41 µM (active)
c1ccc(CCc2nc3nccc(-c4ccc5c(c4)OCCCO5)n3n2)cc1 | inactive
CCCOc1ccc(-c2nonc2NC(=O)c2cc(OC)c(OC)c(OC)c2)cc1OCCC | 5.96 µM (active)
CCCCN1C(=O)c2[nH]nc(-c3ccccc3O)c2C1c1ccc(OCc2ccccc2)cc1 (stereo not drawn) | 5.96 µM (active)
O=C1Cc2c(-c3ccc(Oc4ccccc4)cc3)n[nH]c2CN1Cc1ccccc1F | inactive
c1cc(Nc2ncnc3sc4c(c23)CCC4)ccn1 | inactive
